Results published in PubChem BioAssay AID1347416 (National Center for Advancing Translational Sciences (NCATS), 2020).
In all, about 4,100 compounds went through this assay and about 1,600 (39%) were called active. Not shown: some 25% with an inconclusive outcome. Calls come from the whole dose curve; as a rule, active = well fitted inhibition curve with a large enough effect; inconclusive = small, poorly fitted or top-dose-only effect; inactive = no such curve, though single readings can be large or run the other way. Some of the results follow.

assay: qHTS Validation assay for Inhibitors of Plasmodium falciparum Dd2 growth in vitro; note: nearly all actives have a fitted effect of over 70% in size; conditions: P. falciparum Dd2 in RBCs, SYBR Green growth, 72 h; series mostly up to 28.7 µM
Summary of the method: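 P. falciparum Dd2-infected red blood cells (2.5% hematocrit, 0.3% parasitemia) grown 72 h at 37 °C under 5% O2 with compounds in a titration, 29 uM to 0.5 nM final. Growth read as SYBR Green-1 fluorescence after ~16 h lysis; artesunate 300 nM as positive control.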
Potency is the fitted concentration of half-maximal effect.

Potency, inactive:
Cc1nc2ccc(C(=O)NCc3cc4n(n3)CCN(C(=O)N(C)C)C4)cc2o1
COc1ccc(-n2nc(C3CCN(Cc4ccncc4)CC3)[nH]c2=O)cc1
CCS(=O)(=O)N1CC(F)(F)C[C@H]1c1nc(CCOC)no1
CCSc1nnc(SCC(=O)c2c(N)n(C)c(=O)n(C)c2=O)s1
Cn1nc(-c2nncn2CC2CC2)c2c1CCN(C(=O)c1nn(C)c3ccccc13)C2
CCOC(=O)c1cccc(NC(=O)Cn2ncc3c4ccccc4n(Cc4ccccc4)c3c2=O)c1
COc1ccc(OC)c(-n2nnc(-c3nc(-c4cc(OC)c(OC)c(OC)c4)no3)c2C)c1
O=c1cc(N2CCOCC2)oc2c(N3CCN(c4ccccn4)CC3)nccc12
CCn1ncc(N2CCC(NC(=O)COc3ccc(F)cc3)CC2)cc1=O
Cn1cc(C(NS(=O)(=O)c2cccc3c2OCCO3)C2CC(O)C2)cn1 (configuration not stated)
COc1ncc(-c2cc3c(nc2OC)nc(CC2CC2)n3C)cn1
COc1ccc(Nc2cc(C)nc3ncnn23)cc1Cl
COc1ccc(NC(=O)c2nnn(Cc3ccccc3C)c2N)c(OC)c1
Cn1cnc(S(=O)(=O)N2CCCC(Cc3noc(-c4cccnc4)n3)C2)c1 (configuration not stated)
Cc1cn2nc(C(=O)N3CCC(NC(=O)c4nccc5ccccc45)CC3)cc2c(=O)[nH]1
Cc1ccccc1NC(=O)Cn1c(=O)n(-c2ccccc2)c(=O)c2c1cc(C)n2C
C#CCN(C)Cc1nc(C2(O)CCN(C(C)=O)CC2)cs1
Cc1ccc2c(c1)COc1c3ccc(C(=O)O)cc3nn1-2
CCN(C(=O)Cn1nc2c3cc(F)ccc3n(Cc3cccc(C)c3)cc-2c1=O)c1cccc(C)c1
COc1cccc(-c2cc3c(=O)n(CCNC(=O)COc4ccc(F)cc4)ccn3n2)c1
O=C(CSc1ncn[nH]1)Nc1ccnc2ccccc12
CCN(CC)C(=O)N1CCCCC1c1noc(COc2ccc(F)cc2)n1 (configuration not stated)
CCc1ccc(CNC(=O)C2CCN(c3cc(C(F)(F)F)nc(C)n3)CC2)cc1
CCOc1cc(NC(=S)NC)c(OCC)cc1NC(=O)c1ccco1

Potency, active:
COc1ccc(-c2nc(C3CC3)nc3c2CCN(Cc2cccnc2)CC3)cc1 13.3 µM
O=c1[nH]c(N2CCOCC2)nc2c1CCN(Cc1cc(Cl)ccc1F)CC2 2.37 µM
O=C(CN1CCN(C(=O)c2ccco2)CC1)Nc1cc(Cl)ccc1Cl 5.96 µM
Cc1cnc(CC2CCN(S(=O)(=O)c3ccccc3)CC2)n1Cc1ccccc1 5.31 µM
CC(C)Cc1cc(C(=O)Nc2cc(Br)ccc2O)no1 4.73 µM
CCCCCCSc1ccc([C@@H]2[C@H]3C(=O)N(CC)C(=O)[C@H]3[C@]3(C(=O)OC)CCCCN23)cc1OC 15 µM
O=C(NCCc1ccncc1)c1ccc(-c2nnc3ccc(NC(=O)C4CCC4)cn23)cc1 2.99 µM
CCCc1c(C)[nH]c2ccccc2c1=O 7.5 µM
CC1=C[C@@H](CN2CCCC2)[C@H](C(C)C)C[C@H]1Cc1nnc(-c2ccc([N+](=O)[O-])cc2)o1 3.85 µM
CCOC(=O)c1c(C)n(-c2ccc(F)cc2)c2ccc(O)cc12 6.68 µM
COc1cccc(CC(=O)N2CCCn3nc(C)c(-c4ccccc4OCc4ccccc4)c32)c1 9.44 µM
CCc1cc(=O)oc2cc(C)cc(OCC(=O)NCC(O)c3ccccc3)c12 (configuration not stated) 6.68 µM
Cc1noc(C)c1-c1cc2cc(CN(C)C)oc2c(Nc2cccnc2)n1 12.2 µM
CCOC(=O)N1CCc2c(sc3c2c(=O)n(Cc2ccccc2)c(=O)n3Cc2ccccc2Cl)C1 4.73 µM
COc1ccc(N2CCN(C(c3cc4ccc(C)cc4[nH]c3=O)c3nnnn3C3CCCC3)CC2)cc1 (configuration not stated) 6.68 µM
Cc1ccc(S(=O)(=O)c2nc(S(=O)(=O)c3ccccc3)sc2NCCCOC(C)C)cc1 0.596 µM
CCN1CCN(Cc2ccc(NC(=O)c3cc(NC(=O)C4=NN(c5ccccc5)C(=O)C4)cc(OC)c3)cc2C(F)(F)F)CC1 8.41 µM
O=C1CC(c2ccccc2)N(C(=O)CNC(=O)c2[nH]nc3c2CCc2ccccc2-3)CCCCCCN1 (configuration not stated) 2.99 µM
CC1Cn2c(nnc2-c2cc3ccccc3cc2O)S1 (configuration not stated) 4.73 µM
CC(C)C[C@@H]1N[C@H](C(=O)NC(C)C)Cc2cn(Cc3ccncc3)c3cccc1c23 17.2 µM
CCc1c(C)c2ccc(O)c(CN3CCN(c4ccccc4)CC3)c2oc1=O 2.37 µM
CCCn1c(C)cnc1CC1CCN(S(=O)(=O)c2ccc3c(c2)CCC3)C1 (configuration not stated) 9.44 µM
Cn1cnc2ccc(-c3cccc(O)c3)nc2c1=O 6.11 µM
